Reference: ChEMBL document CHEMBL3988442, “University of Dundee, Small-Polar-MMV Screening Library” (2021)
The whole screen tested about 48,000 compounds, of which about 13,000 (27%) showed an effect of 50% or more. Some of the results follow.

tested on: Wolbachia pipientis; assay: Anti-Wolbachia Cell-Based Screen; type: functional; set-up: scale not given: in the data most compounds retested in dose-response had high values; conditions: 5 µM

| Compound | Percent Effect [%] |
| --- | --- |
| O=C(NCCc1nnc2n1CCC2)NCC1(c2ccccc2)CC1 | 95.51 |
| Cc1cnc(N2CC[C@@]3(O)CCCC[C@H]3C2)nc1-c1ccnn1C | -8.985 |
| O=C(O)C(F)(F)F.c1csc(CN2C[C@@H](n3cccn3)[C@H]3OCCC[C@H]32)c1 | 9.631 |
| CCn1cnnc1C1CCN(C(=O)c2ccc(C(=O)OC)s2)CC1 | -1.592 |
| COCC(O)CNC(=O)Nc1c(F)cc(F)cc1-c1ccccc1 (stereo unspecified) | 147.7 |
| CN(CCCN1CCCC1)[C@@H]1c2ccccc2C2(CCNCC2)[C@H]1O | 1.656 |
| CC(C)Cn1ccc2c(NC(=O)c3n[nH]c4c3CCC4)cccc21 | 106.4 |
| CCc1ccc(C(NCC(N)=O)C(C)(C)C)o1 (stereo unspecified) | -15.62 |
| CCS(=O)(=O)N1CCc2c(CN(C)Cc3ccco3)cncc2C1.Cl.Cl | 0.2646 |
| CCc1ccccc1OCCN(C)C(=O)CCN1CCCO1 | 2.484 |
| CCC(=O)N1CCC(Cc2cnc(Nc3cnccn3)cn2)CC1 | 88.17 |
| CC(C)n1nc2c(cc1=O)CN(Cc1nc(-c3ccoc3)no1)CC2 | 17.12 |
| O=C(CCCNC(=O)Nc1ccc(F)cc1)Nc1cn[nH]c1 | -3.689 |
| CN(Cc1cccnc1)[C@@H]1CN(Cc2ccccn2)[C@@H]2CCCO[C@H]12 | 150.6 |
| CCc1nc(CN2CCCN(C(=O)c3cnc[nH]3)CC2)cs1 | -9.99 |
| CSCCC(=O)N1CCCN(Cc2cnn(C(C)C)c2)CC1 | 82.47 |
| Cc1ccsc1C(=O)Nc1ccc(N2CCC(O)CC2)c(C#N)c1 | -13.01 |
| COc1cccc(OCCNC(=O)CN2CCN(C)CC2C)c1 (stereo unspecified) | 0.3417 |
| Fc1cccnc1Oc1cc(F)c(CN2CCCC2)c(Cl)c1 | 96.1 |
| CC(C)c1nnsc1CN1CCc2[nH]nc(-c3ccc(Cl)cc3)c2C1 | -32.01 |
| CN1[C@H](CN2CCCC2)C[C@@H]2CN(C(=O)Cc3ccsc3)CC[C@@H]21.O=C(O)C(F)(F)F.O=C(O)C(F)(F)F | 88.77 |
| CCN(CC)C(=O)[C@@H]1C[C@@H](n2cc(-c3cccc(OC)c3)nn2)CN1 | -2.078 |
| O=C(NCCc1cccs1)N1CCCC1CCCO (stereo unspecified) | -4.53 |
| O=C(NCCc1nnc2n1CCC2)c1ccccc1OC1CCCC1 | -0.3605 |
| O=C(NCc1ccc2c(c1)OCCO2)N1CCC(CO)CC1 | -3.134 |
| CCc1noc(CNc2cc3c(cc2Cl)OCCO3)n1 | 29.93 |

| Compound | Percent Effect [%] |
| --- | --- |
| CC(NC(=O)CN1C=Nc2ccccc2S1(=O)=O)C1CC1 (stereo unspecified) | 22.51 |
| CCC(CO)N(Cc1ccccn1)C(=O)c1ncccc1C (stereo unspecified) | -0.3576 |
| Cc1n[nH]c(C)c1CCNC(=O)C1CCCN(CC(N)=O)C1 (stereo unspecified) | -16.53 |
| CCCS(=O)(=O)c1ccc(N2CCN(c3ccccn3)CC2)nn1 | 2.245 |
| Cc1ccc(N2CCN(C(=O)COc3ncccn3)CC2)nn1 | -4.899 |
| O=C(NCCCc1ccc(O)cc1)C1(O)Cc2ccccc2C1 | -1.893 |
| O=C(NCc1ccccc1)N1CCC(Oc2ncccc2Cl)CC1 | 6.296 |
| C=C(C)CN1CCC(Nc2nc(C)ns2)CC1 | 3.989 |
| O=C(CCc1ccc2c(c1)OCO2)N1CCCCC1Cn1cccn1 (stereo unspecified) | 137.4 |
| Cl.Cn1nc(C2CCN(C(=O)Cc3ccsc3)CC2)c2cccnc21 | 115.7 |
| O=C(CCn1ccc2ccccc21)N1CCC(Nc2cccnn2)CC1 | -13.71 |
| CCc1cc(C(=O)N2CCCC2c2nc(O)cc(CC)n2)on1 (stereo unspecified) | 115.5 |
| O=C(N[C@@H]1CN(Cc2ccccc2)C[C@@H]2CCCO[C@@H]21)C1CC1.O=C(O)C(F)(F)F | -2.249 |
| Cc1cc(CN2CCN(C(=O)C3(C#N)CCCC3)CC2)on1 | -5.531 |
| CCNC(=O)NC(=O)CSC(C)c1ccccc1F (stereo unspecified) | -4.407 |
| COCCNC(=O)c1cc(S(=O)(=O)N2CCCCCC2)cs1 | 97.81 |
| Fc1cnc(N2CC[C@@H]3O[C@H](COCc4ccccn4)CC[C@@H]32)nc1.O=C(O)C(F)(F)F.O=C(O)C(F)(F)F | -8.752 |
| O=C(O)c1ccnc(-c2ccnc(COc3ccc(Cl)cc3)n2)c1 | -21.17 |
| COc1ccc(Cl)cc1C(=O)N1CCCC(n2nc(C)nc2C)C1 (stereo unspecified) | -10.83 |
| CCN(CC)C(=O)Cn1ccc2cc(NC(=O)C3CC3)ccc21 | -9.83 |
| Cc1nnc(NCc2ccc(F)cc2)o1 | 4.213 |
| CCC1CN(CC(=O)N2CCN(C(C)=O)CC2)CCN1CCOC (stereo unspecified) | 107.2 |
| CC(C#N)CSc1ccccc1NCC(=O)NCc1ccccc1 (stereo unspecified) | 17.5 |
| O=C(Cc1ccccn1)N1CCc2ncnc(N3CCCC3)c2CC1.O=C(O)C(F)(F)F | -1.895 |
| CCc1nc(C2CCCN(C(=O)C3=NN(C(C)C)C(=O)CC3)C2)no1 (stereo unspecified) | 7.741 |
| c1cc(-c2noc([C@@H]3Cc4nc[nH]c4CN3)n2)ccn1 | -6.71 |

| Compound | Percent Effect [%] |
| --- | --- |
| Cc1noc(C)c1CN(C)C(=O)c1nc(N2CCCC2)ncc1Cl | -6.035 |
| CS(=O)(=O)N[C@H]1CCO[C@]2(CCN(CC3CCOCC3)C2)C1.O=C(O)C(F)(F)F | 0.7443 |
| CN(C)c1cc(C2CCCN(C(=O)c3noc4c3CCCC4)C2)ccn1 (stereo unspecified) | 145.2 |
| Cc1ccnc(NCCNC(=O)c2ccccc2NCC(=O)O)c1 | -16.08 |
| COCCC(=O)N1C[C@H]2CC[C@@H]1CN(C1Cc3ccccc3C1)C2 | 12.41 |
| c1cc(-c2c[nH]c([C@@H]3COCCN3C3CCOCC3)n2)ccn1 | -2.86 |
| O=C1NCC2(CCCN(Cc3ccccc3F)C2)Oc2ccccc21 (stereo unspecified) | -7.876 |
| O=C1CCCc2cc(S(=O)(=O)NCc3ccccn3)ccc2N1 | -1.258 |
| Cn1cnnc1C1CCCN(C(=O)c2ccccn2)C1 (stereo unspecified) | 140.5 |
| Cc1nnn2c1COC(CNCc1ccccn1)C2.O=C(O)C(F)(F)F (stereo unspecified) | -4.028 |
| Cn1cnnc1C1CCCN(C(=O)c2cc(Cl)c(Cl)n2C)C1 (stereo unspecified) | 115.1 |
| COCC1Cn2nnc(-c3cnn(C)c3)c2CN1Cc1cccs1.O=C(O)C(F)(F)F (stereo unspecified) | 105.4 |
| NC(=O)c1c(NC(=O)C2CCCO2)sc2c1CCc1ccccc1-2 (stereo unspecified) | 117 |
| O=C(c1cc(Cl)ccc1OC1CCN(C2CCCC2)CC1)N1CC(O)C1 | 4.812 |
| CCC(CC)c1nnc(NC(=O)NC(C)Cn2cccn2)s1 (stereo unspecified) | 102.8 |
| N#Cc1ccc2c(c1)CN(C(=O)c1nc[nH]n1)C2c1cnco1 (stereo unspecified) | -15.48 |
| Cc1cc(C(=O)N2CCC3(C2)CN(c2cccnc2)C(=O)CN3C)[nH]n1.O=C(O)C(F)(F)F.O=C(O)C(F)(F)F (stereo unspecified) | 112 |
| COc1cc(C(=O)N(C)Cc2cc(C(=O)O)c(C)o2)cc(OC)c1OC | -0.7675 |
| CN(C)C(C(=O)N1CCCC1)c1ccccc1F (stereo unspecified) | 1.504 |
| Cc1ccccc1SC1CCN(C(=O)CCCS(N)(=O)=O)CC1 | 85.51 |
| Cc1n[nH]c(C)c1CNCC(O)c1ccc(F)c(F)c1 (stereo unspecified) | -7.93 |
| CN(C)C(=O)CCNC(=O)NCc1ccc(Br)cc1Cl | 9.255 |
| O=C(O)C(F)(F)F.O=C(O)C(F)(F)F.O=C(O)c1cc2c(nc1N1CCOCC1)CCN(C1CCOC1)CC2 (stereo unspecified) | -7.215 |
| O=C(N1CCN(CCO)CC1)C1(O)Cc2ccccc2C1 | -5.424 |
| CC(C)CC(=O)N(C)Cc1nc(C(F)(F)F)cs1 | 105.6 |
| CCOCC1CN(S(C)(=O)=O)Cc2nn(C)cc21 (stereo unspecified) | -37.27 |

| Compound | Percent Effect [%] |
| --- | --- |
| C=C(C)COCCNC(=O)C1CCCN1C(C)=O (stereo unspecified) | 4.711 |
| CCn1cc(CN2CCCN(C(=O)c3ccoc3C)CC2)cn1 | 105.3 |
| CC(C)C(=O)N1CC[C@@H]2[C@H](CC1)N(Cc1cccnc1)CCS2(=O)=O.O=C(O)C(F)(F)F.O=C(O)C(F)(F)F | 86.93 |
| CN(Cc1n[nH]c(=O)n1CCc1ccccc1F)S(C)(=O)=O | -6.047 |
| CCCN1CCc2c(C(=O)N(C)Cc3ccccn3)nn(C)c2C1.O=C(O)C(F)(F)F.O=C(O)C(F)(F)F.O=C(O)C(F)(F)F | 5.255 |
| CCn1ncc2c1C(COC)N(C(=O)c1cccs1)CC2.O=C(O)C(F)(F)F (stereo unspecified) | 114.8 |
| CC(=O)N1CCCC(Cc2cncc(Br)c2)CC1 (stereo unspecified) | -3.498 |
| CCCn1nc(C)c(-c2cncn2CCN(C)C2CCCC2)c1C.Cl | 99.02 |
| CN1C(=O)[C@H]2CC[C@@H]1CN(C(=O)c1csc(Cc3ccccc3)n1)C2 | -11.33 |
| O=C(NCCN1CCOCC1)c1ccc(-n2ccc3ccccc32)s1 | -14.37 |
| COCCC(=O)N1CCCC([C@@H]2C[C@H](C(F)F)n3ncnc3N2)C1 (stereo partly specified) | 128.9 |
| CNS(=O)(=O)CC(=O)N(Cc1c(F)cccc1F)C1CCCC1 | -5.167 |
| CC(C)S(=O)(=O)C(C)C(=O)NCc1ccccc1COc1ccccc1 (stereo unspecified) | 92.84 |
| CCC(O)(CNCc1cc[nH]n1)c1ccc(Br)cc1 (stereo unspecified) | 7.461 |
| Cc1c(NCCCOc2cccc(C#N)c2)cccc1C(N)=O | -5.343 |
| CC(=O)Nc1ccsc1C(=O)N1CC[C@@H]2CC[C@H](C1)N2C | -9.655 |
| Cc1cc(C)nc(NCc2nnc3n2CCCCC3)n1 | -1.015 |
| CN(Cc1cnn(C)c1)Cc1nc(CCc2ccccc2)no1 | 8.219 |
| COC(C)c1nc(CN2CCCNCC2)cs1 (stereo unspecified) | 4.679 |
| CCOCCC(=O)N1C[C@H]2CC[C@@H]1CN(c1ncccn1)C2 | 22.34 |
| c1cnn(C2CN(Cc3noc(C4CC4)n3)C2)c1 | 20.24 |
| N#Cc1cccc(N2CCC3(CCC(=O)N(CC(N)=O)C3)CC2)n1 | -17.91 |
| NC(=O)CC1CCN(C(=O)NCc2ccccc2-n2cccn2)CC1 | 4.172 |
